Source: PubChem BioAssay AID430 (Sanford-Burnham Center for Chemical Genomics, 2006)
The campaign covered roughly 63,000 compounds. About 1,100 (1.7%) were called active. No stated cut-off is given here; in the data, active means cytotoxicity above about 50%; inactive means the rest. For the sample, actives were picked, then their nearest neighbours and some compounds at random. Potency and affinity values are given separately.

Assay: HPDE-C7 pancreatic duct cell viability loss – fluorescence, HTS (AID 430);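 further: cells exposed to compound for 48 hours before viability readout; 0% = vehicle and 100% = reference cytotoxic drug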
Conditions: HPDE-C7 pancreatic duct cells viability, at 10 µM, stronger effect = higher value

Compound | cytotoxicity
COc1ccc(C(=O)Oc2cccnc2)cc1OC | -11.9% (inactive)
Oc1c(CN2CCN(c3ccccn3)CC2)cc(Cl)c2cccnc12 | 27.5% (inactive)
Cc1ccc2c(c1)-c1ccccc1S(=O)(=O)N2 | 10.1% (inactive)
C/C=C/COc1nc2c(c(=O)n(C)c(=O)n2C)n1C | -4% (inactive)
COCCSc1nnc(NS(=O)(=O)Cc2ccccc2)s1 | -1.4% (inactive)
CCCCN(CCCC)S(=O)(=O)c1ccc(C(=O)Nc2nnc(CSC)o2)cc1 | 73.1% (active)
CCCn1c(CNc2ccc(Br)cc2)nc2ccccc21 | 50.8% (active)
CCCSC1=N/C(=C\C=C\c2ccco2)C(=O)S1 | 61.6% (active)
CCOc1ccccc1OCCCCN1CCCC1 | 3% (inactive)
CCN(CC)C(=O)CSC1=C(C#N)C(c2ccco2)C(C(=O)OCCOC)=C(C)N1 (centres undefined) | -11% (inactive)
CCc1cc(=O)oc2cc(OC(C)C(=O)O)c(Cl)cc12 (centres undefined) | 1.5% (inactive)
CCc1[nH]nc2c1C(c1cccnc1)C(C#N)=C(N)O2 (centres undefined) | 4.9% (inactive)
CCOc1ccc(C(=O)NCC2CCCO2)cc1 (centres undefined) | 1.4% (inactive)
COc1cc(OC)cc(C(=O)NC2CCN(Cc3nnnn3Cc3cccs3)CC2)c1 | -7.1% (inactive)
Cn1c(CCCOc2ccc(Cl)cc2Cl)nnc1SCC(=O)Nc1nccs1 | 1% (inactive)
COc1ccccc1-c1nc(-c2ccncc2)no1 | 2.1% (inactive)
O=C(NCC1CCCO1)C1CCCN(S(=O)(=O)c2cccc3nsnc23)C1 (centres undefined) | -15% (inactive)
CCOC(=O)C(C)Sc1nc2ccccc2c(=O)n1CC (centres undefined) | -15.7% (inactive)
Cc1ccc2c(n1)sc1c(N)ncnc12 | 9.8% (inactive)
O=C(Nc1nc(-c2ccc(Cl)s2)cs1)c1cccs1 | 12.2% (inactive)
COc1cccc(CN(Cc2cccnc2)S(=O)(=O)c2ccc(-n3cnnn3)c(C)c2)c1OC | -18% (inactive)
Cc1cc(C)cc(OCc2nnc(SCC(=O)c3ccc(Br)cc3)o2)c1 | -22.5% (inactive)
NC(=O)CSc1nnc2sc3ccccc3n12 | 3.6% (inactive)
O=C(NCc1ccco1)C1CCN(S(=O)(=O)c2ccc(-n3cnnn3)cc2)CC1 | -7.4% (inactive)

Compound | cytotoxicity
COc1ccc(CCNS(=O)(=O)c2cccc(S(=O)(=O)N3CCCC3)c2)cc1OC | -3.9% (inactive)
COCCn1c(=N)c(C(=O)NCCc2ccccc2)cc2c(=O)n3cccc(C)c3nc21 | -51.7% (inactive)
Cc1cc(=O)[nH]c(SCC2COC3(CCCCC3)O2)n1 (centres undefined) | -12.2% (inactive)
Cc1ccccc1NC(=O)c1ccc(F)c(S(=O)(=O)N2CCN(c3ccccn3)CC2)c1 | -26.8% (inactive)
O=S(=O)(Nc1ccc2c(c1)OCO2)c1cccs1 | 15.6% (inactive)
COCCNC(=O)C1CC(c2cccc(OC)c2)=NO1 (centres undefined) | -6.9% (inactive)
Cc1cc(C)n2nc(SCC#N)nc2n1 | 1.5% (inactive)
Cc1cccc(N=c2oc3cc(O)ccc3cc2C(N)=O)c1 | 59.6% (active)
CCOc1ccc(N2C(=O)CC(SC(=NC)Nc3cccc(F)c3)C2=O)cc1 (centres undefined) | -18.7% (inactive)
COCCN(CCOC)C(=O)CCn1c(=O)oc2ccccc21 | -0.2% (inactive)
CCOc1cccc(-n2nnnc2-c2ccc(OC)cc2)c1 | 56.8% (active)
CCOC(=O)c1[nH]c2c(c1C)C(=O)CC(c1ccc(F)cc1)C2 (centres undefined) | 70.4% (active)
COc1ccccc1-n1nnnc1SCc1ccccc1 | -13.8% (inactive)
O=C(NCC1CCCO1)C1CC(=O)N(c2ccc(F)c(Cl)c2)C1 (centres undefined) | 3.4% (inactive)
O=S(=O)(c1ccccc1)N1CCN(Cc2ccccc2C(F)(F)F)CC1 | -2.9% (inactive)
CN(CC(=O)NC1CCCc2ccccc21)S(=O)(=O)c1ccc2c(c1)c(=O)n(C)c(=O)n2C (centres undefined) | -10.5% (inactive)
COc1cccc(CNC(=O)C2CCN(S(=O)(=O)N3CCCC3)CC2)c1 | -7.2% (inactive)
CCOC(=O)c1c(C)oc2c1c(C=NCC1CCCO1)c(O)c1ccccc12 (centres undefined) | -16.9% (inactive)
CCN1CCN(c2cc(=O)n(C3CCCCC3)c(=O)[nH]2)CC1 | -14.2% (inactive)
Cc1cccc(C#N)c1NC1=CC(=O)CC(C)(C)C1 | -3.4% (inactive)
Cc1nn(CC(=O)NCc2ccccc2)c(=O)c2ccccc12 | -4.9% (inactive)
O=C(Nc1nnc(C2CCCCC2)s1)c1ccc(Br)s1 | 7% (inactive)
CCOC(=O)C1CCN(Cc2ccc(O)c3ncccc23)CC1 | 60.3% (active)
CCc1nc(N2CCN(C(=O)c3ccco3)CC2)c2oc3ccccc3c2n1 | 22.2% (inactive)

Compound | cytotoxicity
O=C(NC1CCCC1)c1cnc2n(c1=O)CCS2 | -10.2% (inactive)
Cc1nc(-c2ccccc2)cc(N2CCCC2)n1 | -14.7% (inactive)
Cc1cccn2c(=O)c3cc(C#N)c(=N)n(CCN4CCOCC4)c3nc12 | 5% (inactive)
CC(=O)c1cccc(NC(=O)C=C(C)C)c1 | 5.6% (inactive)
Cc1ccc2oc(=O)cc(CN3CCC(C)CC3)c2c1 | 0.7% (inactive)
CCOC(=O)CSc1nnc([C@H](CC(C)C)NC(=O)OC(C)(C)C)o1 | 1.4% (inactive)
CCCc1nnc(NC(=O)c2cccc(OC)c2)s1 | -16.1% (inactive)
Cc1ccc(C(=O)NCc2ccc3c(c2)OCO3)cc1S(=O)(=O)N1CCOCC1 | -5.3% (inactive)
CCOc1ccc2[nH]c(=O)c(CN(Cc3cccs3)Cc3nnnn3C(C)(C)C)cc2c1 | 31.8% (inactive)
O=C(Nc1ccccc1N1CCN(c2ccc(F)cc2)CC1)C1CCCCC1 | -6.3% (inactive)
COC(=O)Cc1cc(=O)n(-c2ccccc2)[nH]1 | -18.7% (inactive)
C=CCn1c(SCc2csc(C)n2)nc2sc3c(c2c1=O)CCCCC3 | 4.7% (inactive)
CCOC(=O)C1=C(C)NC2=C(C(=O)CCC2)C1c1ccc(N(C)C)cc1 (centres undefined) | 1.2% (inactive)
Oc1ccc(Nc2nc(-c3ccc(O)cc3)cs2)cc1 | 78.4% (active)
N#CCSc1n[nH]c2nc3c(c(=O)n12)C1(CCCC1)Cc1ccccc1-3 | 54.9% (active)
Cc1ccc(-c2cc(-c3ccc(C)o3)nc(N)c2C#N)cc1 | 20.9% (inactive)
O=C(CN1CCN(CCOCCO)CC1)N1c2ccccc2Sc2ccc(Cl)cc21 | -24.7% (inactive)
CCOC(=O)CCC(=O)Nc1ccc(S(=O)(=O)N2CCCC2)cc1 | -1.2% (inactive)
CCN1CCCC1CN(Cc1cc2cc(C)cc(C)c2[nH]c1=O)C(=O)Nc1ccccc1OC (centres undefined) | 15.1% (inactive)
CCOC(=O)c1ccc(NC(=O)CCc2nc(-c3ccc(Cl)cc3)no2)cc1 | -3.7% (inactive)
O=C1c2ccccc2NC(c2ccccn2)N1c1ccc(Cl)cc1 (centres undefined) | -4.1% (inactive)
O=C(Cn1nnc(-c2ccccc2NC(=O)c2cccs2)n1)Nc1ccccc1 | -6.9% (inactive)
COc1cccc2sc(Nc3nnc(-c4cccs4)o3)nc12 | 65.3% (active)
COc1cc2c(=O)n(Cc3ccccc3)c(=O)n(CC(=O)NCc3ccco3)c2cc1OC | 3.1% (inactive)

Compound | cytotoxicity
COc1ccc(C2NC(=O)c3n[nH]c(C)c32)c(OC)c1 (centres undefined) | 4.3% (inactive)
Cc1ccc(Cl)cc1N1CCN(C(=O)C2CCN(c3nnc(-n4cccc4)s3)CC2)CC1 | 43.7% (inactive)
COC(=O)C1=C(C)NC(C)=C(C(=O)OC)C1c1cc2cc(C)ccc2[nH]c1=O | 2.9% (inactive)
O=C(O)c1ccccc1-c1ccccc1C(=O)NCc1ccco1 | 0.7% (inactive)
CCOC(=O)CCn1c(CC(=O)OCC)nc2ccccc21 | -8.6% (inactive)
COc1ccccc1-c1cc(C(=O)NC(C)C)no1 | -2.5% (inactive)
C(=N\n1cnnc1)/c1cccc(OCCOc2ccccc2)c1 | 2.1% (inactive)
Cc1cccc2sc(NC(=O)CN(C)S(=O)(=O)c3cccs3)nc12 | 14.9% (inactive)
COC(=O)c1c(N)sc(C(C)=O)c1C | -7.8% (inactive)
Cc1ccc2[nH]c(=O)c(CN(Cc3nnnn3Cc3ccccc3)C3CCCC3)cc2c1 | -16.4% (inactive)
O=C(NCc1cccnc1)c1ccc(COc2ccccc2Br)o1 | 13.1% (inactive)
Nc1nc(-c2ccc(Cl)cc2)nn1C(=O)c1cccnc1 | 9.3% (inactive)
COc1ccc(S(=O)(=O)Cc2ccc(C(=O)N3CCN(c4cccc(C)c4C)CC3)o2)cc1 | 57% (active)
CCN(CC)S(=O)(=O)c1cccc(C(=O)N2CCCCC2)c1 | 1.9% (inactive)
O=C(CSc1nc2ccccc2c(=O)n1Cc1ccco1)NCc1ccccc1 | 58.8% (active)
O=C(Cc1ccc(-c2ccccc2)cc1)NCCN1CCOCC1 | -11.8% (inactive)
CCCc1nc2sc3c(SCC(=O)NCc4ccco4)ncnc3c2c2c1CCC2 | 59% (active)
CC(=O)Nc1ccc(S(=O)(=O)NCc2cn3c(C)csc3n2)cc1 | 10.5% (inactive)
O=C1CN(C(=O)COC(=O)COc2ccc3c(c2)CCC3)c2ccccc2N1 | 2.9% (inactive)
c1ccc(-c2nc(NC3CC3)nc(-n3ccnc3)n2)cc1 | 9.6% (inactive)
CCOc1ccc(-c2n[nH]c(C)c2-c2ccccc2OC)c(O)c1 | -12.5% (inactive)
CCOC(=O)c1[nH]c2ccc(F)cc2c1NC(=O)CN1CCN(C/C=C/c2ccccc2)CC1 | 64.9% (active)
